High-throughput results (PubChem BioAssay)
TDP1 cell CPT = qHTS for Inhibitors of human tyrosyl-DNA phosphodiesterase 1 (TDP1): qHTS in cells in presence of CPT; hit rate 12% among 420,000; Potency, µM (titrated, usually from 46.2 µM), inactives show at the top dose activity change, negative = growth inhibition, hits mostly inhibitors; AID 686979, 2013; chicken DT40 Tdp1-/-;hTDP1 cells + 20 nM CPT, ATP luminescence, 48 h; note: potency is the fitted concentration of half-maximal effect; nearly all actives have a fitted effect of over 55% in size
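Chicken DT40 Tdp1-/- cells complemented with human TDP1, 400 cells/well, exposed to compounds plus 20 nM camptothecin for at least 48 h at 37 C; viability read as ATP content by CellTiter-Glo luminescence.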
IL-1B inflam inh = qHTS for Inhibitors of Inflammasome Signaling: IL-1-beta AlphaLISA Primary Screen | THP-1 LPS/ATP IL-1B secretion, AlphaLISA, 16 h; active compounds read low | activity change, % at 57.5 µM | hit rate 4.7% among 360,000 | AID 743279, 2014; in the data active = activity change below about -50%; inconclusive = mostly about -30% to -49%
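THP-1 cells pretreated 1 hr with compounds (up to 57.5 uM final), then stimulated with LPS (250 ng/mL final) plus ATP (1.25 mM final); secreted IL-1B measured by AlphaLISA after 16 hr, decreased signal indicating inhibition.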
RORgamma inh = qHTS for inhibitors of ROR gamma transcriptional activity. Nuclear receptor ROR-gamma (Mus musculus), P51450. Drosophila S2 Gal4-RORgamma UAS-luciferase reporter, 20 h. Potency, µM (titrated, usually from 53.6 µM), for inactives: top-dose activity change, negative = inhibition, hits mostly inhibitors. hit rate 5.4% among 310,000. AID 2551, 2010; note: potency is the fitted concentration of half-maximal effect; nearly all actives have a fitted effect of over 60% in size
Target sequence (P51450 whole entry, looked up, the tested form may be a part): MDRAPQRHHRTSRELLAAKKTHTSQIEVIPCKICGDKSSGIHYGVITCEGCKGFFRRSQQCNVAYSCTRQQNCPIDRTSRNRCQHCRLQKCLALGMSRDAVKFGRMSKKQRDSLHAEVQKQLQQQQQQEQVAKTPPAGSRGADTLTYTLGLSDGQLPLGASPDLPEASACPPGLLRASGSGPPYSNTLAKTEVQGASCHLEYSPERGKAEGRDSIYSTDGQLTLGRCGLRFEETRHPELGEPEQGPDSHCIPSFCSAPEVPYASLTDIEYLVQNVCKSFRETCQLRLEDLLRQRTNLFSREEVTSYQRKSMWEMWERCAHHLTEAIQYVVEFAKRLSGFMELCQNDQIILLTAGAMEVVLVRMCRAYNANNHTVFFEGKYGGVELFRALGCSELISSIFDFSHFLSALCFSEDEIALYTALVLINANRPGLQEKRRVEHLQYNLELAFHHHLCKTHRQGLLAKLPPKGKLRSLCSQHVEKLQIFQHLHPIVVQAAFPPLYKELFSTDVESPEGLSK
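Drosophila Schneider cells stably carrying a metallothionein-driven Gal4 DBD–ROR gamma fusion and a UAS-Photinus luciferase reporter were exposed to compound for 1 hr, then induced with copper sulfate (700 uM final) for 20 hr at ambient temperature before luminescence reading.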
TDP1 cell noCPT = qHTS for Inhibitors of human tyrosyl-DNA phosphodiesterase 1 (TDP1): qHTS in cells in absence of CPT. AID 686978, 2013. DT40 Tdp1-/- hTDP1 cells, no CPT, ATP luminescence, 48 h. Potency, µM (top dose mostly 46.2 µM), inactives show top-dose activity change, negative = growth inhibition, actives largely listed as inhibitors. hit rate 15% among 420,000; note: potency is the fitted concentration of half-maximal effect; nearly all actives have a fitted effect of over 55% in size
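Growth kinetics read by CellTiter-Glo luminescence after ≥48 hr at 37 °C. Cells: DT40 Tdp1-/- stably carrying human TDP1, 400 per well, compound exposure in the absence of CPT (DMSO vehicle).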
ELG1 DNA repair = qHTS screen for small molecules that inhibit ELG1-dependent DNA repair in human embryonic kidney (HEK293T) cells expressing luciferase-tagged ELG1 | HEK293T ELG1-luciferase reporter, luminescence, 16 h; DNA damage induced by 5-fluorouridine | Potency, µM (top dose mostly 46.1 µM), for inactives: at the highest dose activity change, negative = inhibition, actives largely listed as inhibitors | hit rate 2.3% among 330,000 | AID 504467, 2011; note: potency is the fitted concentration of half-maximal effect; nearly all actives have a fitted effect of over 55% in size
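Cells (2,000 per well) received 5-fluorouridine plus test compound or DMSO and were incubated 16 hr at 37 °C, 5% CO2. Luciferase activity was read by luminescence 30 min after ONE-Glo addition; signal suppression marked inhibition of damage-induced ELG1 function.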
VP16 counter = VP16 counterscreen qHTS for inhibitors of ROR gamma transcriptional activity; Drosophila S2 Gal4-VP16 UAS-luciferase, luminescence, 20 h; Potency, µM (titrated, usually from 53.6 µM), without a hit: at the highest dose activity, negative = inhibition, usual class: inhibitors; hit rate 3.5% among 310,000; AID 2546, 2010;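 note: Gal4-VP16 expression switched on by copper sulfate through the metallothionein promoter; potency is the fitted concentration of half-maximal effect; nearly all actives have a fitted effect of over 50% in size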
* marks the source's active call; other numbers are inactive results; ? = inconclusive; nt = not tested or not shown; ! = not confirmed by another sample; [ ] = another dose, or the depositor's remark. This is a sample that favours compounds with a hit; in the whole collection about 21% have one here. Unless noted, calls come from the whole dose curve; as a rule, active = well fitted curve in the direction sought with a large enough effect; inconclusive = small, poorly fitted or top-dose-only effect, or another doubt; inactive = no such curve, though single readings can be large; an effect the other way counts as inactive or inconclusive. % is set by controls: 0 for no effect and ±100 for the full control effect.

SMILES | TDP1 cell CPT | IL-1B inflam inh | RORgamma inh | TDP1 cell noCPT | ELG1 DNA repair | VP16 counter
COc1ccc(N2CCN(C(=O)CCCn3c(=S)[nH]c4cc5c(cc4c3=O)OCO5)CC2)cc1 | -20% | -16 | 7.1µM* | -6% | 21µM* | ?
Cc1noc(C)c1C(=O)N1CCC2(CCN(C(=O)NC(C)C)CC2)CC1 | -4% | nt | -2% | -3% | nt | -10%
COc1ccc(NC(=O)C2CCN(c3cc(-c4ccccc4)nc4ncnn34)CC2)cc1OC | 18µM* | -58* | 30% | 23µM* | ? | -13%
O=C(COC(=O)c1ccc(Cl)c(S(=O)(=O)N2CCCCCC2)c1)NCc1ccccc1 | 23µM* | 35 | nt | ? | nt | nt
COc1c(O)cc(O)cc1O | -18% | nt | 7% | -19% | nt | 7%
COc1ccc(CN2CCNC(=O)C2CC(=O)NCC(C)(C)N2CCOCC2)cc1C (stereo unspecified) | 5% | -2 | -21% | 2% | 30% | 2%
O=C(O)c1ccc2c(c1)C(=O)N([C@H](Cc1ccc(Cl)cc1)C(=O)O)C2=O | nt | nt | -22% | nt | nt | 2%
COC(=O)C1=C(C)NC(C)=C([N+](=O)[O-])C1c1ccccc1C(F)(F)F (stereo unspecified) | 17µM* | -12 | 20% | 12µM*! | 0% | 0%
COCCCNC(=O)CN1C(=O)/C(=C/c2ccccc2)Sc2ccccc21 | ? | -15 | 16% | 15µM* | -3% | -2%
Cn1nc(-c2ccccc2)c2cc(C(=O)O)sc21 | -18% | -14 | 16% | -14% | 11% | -11%
Cc1cccc(NC(=O)Cn2nc(-c3ccccc3)c3cnc4ccccc4c32)c1 | 16µM* | nt | nt | -45% | nt | nt
CCOC(=O)N1CCN(C(=O)C2CCN(C(=O)c3ccccc3C)CC2)CC1 | 0.92µM* | -103* | nt | 1µM* | nt | nt
COc1ccc(OC)c(NC(=O)C2(C)CCN2Cc2ccsc2)c1 (stereo unspecified) | 16µM* | -9 | nt | 12µM* | nt | nt
CCn1c(SCc2cccc(F)c2)nnc1-c1ccncc1 | -9% | 2 | -12% | -1% | 2.6µM* | 0%
COc1ccc(OC)c(NC(=O)Nc2cccc3ccccc23)c1 | -19% | 0 | -18% | -19% | -20% | -19%
O=C(CNC(=O)C(c1ccccc1)c1ccccc1)OCC(=O)c1cccs1 | 1.6µM* | 2 | 0% | 1.5µM* | 14% | -29%
CCOc1ccc(CCNC(=O)C(O)c2ccccc2)cc1 (stereo unspecified) | 4% | 15 | ? | -28% | -1% | -9%
Nc1ccn(C2OC(CO)C(O)C2O)c(=O)n1 (stereo unspecified) | 0.016µM*! | nt | -31% | 0.012µM*! | nt | -21%
O=C(Nc1cccnc1)c1scc2c1OCCO2 | -7% | -8 | 15% | -14% | -29% | 0%
COc1cc(OC)c(OC)cc1CN1CCc2nc(N3CCN(c4ncccn4)CC3)ncc2C1 | 16µM* | nt | nt | 23µM* | nt | nt
O=C(Nc1ccccc1)Nc1n[nH]c2nnc(-c3ccccc3)c(-c3ccccc3)c12 | ? | -11 | 17% | 16µM* | -23% | -2%
[O-][N+](=Cc1ccccc1)CC1(O)CCCCC1 | 0% | -12 | nt | -10% | nt | nt
Cc1noc(/C=C/N(C)C)c1S(=O)(=O)N1CCC(C(=O)Nc2ccc(Cl)cc2)CC1 | ? | -29 | -1% | -25% | -2% | 7%
O=[N+]([O-])c1ccc(N2CCN(C(=S)Nc3ccc(F)cc3F)CC2)cc1 | 6.5µM* | -8 | 13µM* | 8.2µM* | ? | ?
COc1ccc2nc(SCC(=O)Nc3ccc(S(=O)(=O)N4CCCC4)cc3)c(C#N)cc2c1 | 9.2µM* | 0 | -7% | ? | -17% | 0%
SMILES | TDP1 cell CPT | IL-1B inflam inh | RORgamma inh | TDP1 cell noCPT | ELG1 DNA repair | VP16 counter
Cc1ccc(/C=N/N2CCCCC2)o1 | -14% | -17 | -34% | ? | ? | 3%
O=C(CN1c2cccc3cccc(c23)S1(=O)=O)NCc1ccccc1Cl | ? | -3 | nt | ? | nt | nt
Cc1ccc(C)c(CN2C(=O)C(O)(c3c[nH]c4ccccc34)c3ccccc32)c1 (stereo unspecified) | 29µM* | nt | nt | 23µM* | nt | nt
CCc1ccc(NC(=O)[C@H](Cc2ccccc2)NC(=O)C2CCN(C(=O)[C@@H](N)CC(C)C)CC2)cc1 | ? | -28 | 8% | ? | 8% | -6%
CCCCOC(=O)c1ccc(NC(=O)CSc2nnnn2C)cc1 | 3% | -3 | 5% | ? | 16% | -15%
CN(c1ccccc1)S(=O)(=O)c1cccc(NC(=O)c2cc3ccccc3oc2=O)c1 | ? | 21 | -3% | ? | ? | -6%
O=C(NCCc1ccc(Cl)cc1)c1c2c(nc3ccccc13)C(=O)N(C1CCCCC1)C2 | 15µM* | nt | nt | 15µM* | nt | nt
Cc1ccc(/C=N/N=C2\SCC(=O)N2CC2CC2)cc1 | 0% | -18 | 29% | -6% | 6% | -12%
Cc1ccc2cc(CN(CC3CCCO3)S(=O)(=O)c3cccc4nsnc34)c(=O)[nH]c2c1 (stereo unspecified) | ? | 2 | 33% | 18µM* | ? | -5%
CCCN(CC1CC1)C(=S)Nc1ccc(Oc2ccccc2)cc1 | ? | 29 | 13µM* | 16µM* | -9% | 8.9µM*
O=C(COc1ccc2cc(Br)ccc2c1Br)N1CCOCC1 | -53% | -77* | 33% | ? | 17% | 11%
CCc1nc2ccc(C(=O)NCCCn3ccnc3)cn2c1N(C)Cc1ccc(N(C)C)cc1 | ? | -20 | nt | -21% | nt | nt
O=C(COc1ccccc1C(=O)c1cnn(-c2ccccc2)c1)Nc1ccccc1 | ? | 22 | ? | 15µM* | ? | -20%
CC1(C)Cc2ccccc2C2=NNC(=O)C2=N1 | 16µM* | -100* | ? | 10µM* | ? | ?
CC(C)(C)N(NS(=O)(=O)c1ccc(F)cc1)c1ccccc1 | 13% | 21 | -11% | 0% | 13% | -8%
CCOc1cc2[nH]c(=S)n(C(C)C)c(=O)c2cc1OCC | 18µM* | 42 | 2µM* | ? | ? | 7.1µM*
O=C(Nc1cccc(OC(=O)c2cccnc2)c1)c1cccnc1 | 10µM* | 8 | 11% | 10µM* | -2% | 1%
